According to PubChem BioAssay AID620 (Sanford-Burnham Center for Chemical Genomics, 2007):
In all, about 87,000 compounds went through this assay and about 360 (0.41%) were called active. No stated cut-off is given here; in the data, active means cytotoxicity above about 50%; inactive means the rest. This excerpt belongs to a sample that is enriched for actives.

Assay: cytotoxicity in HT1080 fibrosarcoma cells, cell-based, fluorescence readout (AID 620);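 further: cells exposed to compound overnight then 4 h with Alamar Blue; 0% = vehicle DMSO and 100% = killing control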
Conditions: HT1080 viability, at 10 µM, hits give high values

SMILES | cytotoxicity
CCOC(=O)C(C)Oc1cccc2c(=O)n(CC(=O)NCc3ccco3)ccc12 (stereo not given) | 65.3% (active)
Cc1ccc(NC2=NCC(=O)N2Cc2ccccc2)c(C)c1 | -14.9% (inactive)
O=c1ccc(Cc2ccccn2)n[nH]1 | -6.4% (inactive)
O=C(O)C1CC=CCC1C(=O)N1CCc2ccccc21 (stereo not given) | -3.6% (inactive)
CCc1nnc(NC(=O)Cn2nc(-c3ccccc3OC)ccc2=O)s1 | 10.1% (inactive)
COc1ccc(NS(=O)(=O)c2cc(C(=O)O)ccc2C)cc1 | -2.1% (inactive)
CN=C1SC(CC(=O)Nc2sc3c(c2C#N)CCCC3)C(=O)N1C (stereo not given) | 1.2% (inactive)
CCOc1cc(C2CC(=O)Nc3cc(C)c(C)cc32)ccc1O (stereo not given) | -0.2% (inactive)
O=C(Cn1cnc2ccccc2c1=O)OCC(=O)c1ccc2c(c1)OCCO2 | -7.6% (inactive)
COc1ccc2c(Cl)c(-c3nnc4n3CCCCC4)sc2c1 | -8.8% (inactive)
CCc1ccc2c(c1)[C@]1(C(=O)N2)[C@@H]2C(=O)N(Cc3ccccc3)C(=O)[C@@H]2[C@@H]2CCCN21 | -2.5% (inactive)
O=C(Nc1cccc(-c2nc3ccccc3o2)c1)c1ccc(N2C(=O)C3C4C=CC(C4)C3C2=O)cc1 (stereo not given) | 21.5% (inactive)
O=c1[nH]c(=O)n([C@H]2C[C@H](O)[C@@H](CO)O2)cc1F | 58.1% (active)
CC(=O)N1c2ccccc2N(Cc2ccc(C)cc2C)C(=O)C1(C)C | 52.2% (active)
O=c1c2ccccc2c(C=NC2CCS(=O)(=O)C2)c(O)n1-c1ccccc1 (stereo not given) | -6.8% (inactive)
COc1cccc(Oc2nnnn2-c2ccccc2)c1 | -0.2% (inactive)
COC(=O)CN1C(=O)C2(C(C#N)=C(N)Oc3c2c(C)nn3-c2ccccc2)c2ccccc21 (stereo not given) | -65.1% (inactive)
COC(=O)Cn1nc(-c2ccccc2)c2ccccc2c1=O | 5.9% (inactive)
O=C(Cc1cn2ccsc2n1)OCc1nc2ccccc2s1 | -1.1% (inactive)
Cc1cc(NC(=O)CSc2nnc(-c3cccnc3)n2C)no1 | -4.9% (inactive)
Cn1c(=O)c2c(nc(SCCCC#N)n2Cc2c(F)cccc2Cl)n(C)c1=O | 1.4% (inactive)
Cc1cc(=O)oc(C)c1C(=O)N1CCN(c2ccc(F)cc2)CC1 | 5.9% (inactive)
COc1ccc(-c2cc(C(F)(F)F)n3nc(C)cc3n2)cc1 | -1.8% (inactive)
CN1C(=O)CC(Sc2ncccc2C(=O)O)C1=O (stereo not given) | 1.8% (inactive)
COC(=O)c1ccccc1S(=O)(=O)Nc1ccc(OC)nc1 | 13% (inactive)

SMILES | cytotoxicity
COc1cccc(OCC(=O)Nc2c(C(=O)Nc3ccc(OC)cc3OC)oc3ccccc23)c1 | 2.3% (inactive)
CCC1=C2CC[C@H]3C(=O)N(CC)C(=O)[C@H]3[C@H]2[C@@]2(Cc3ccccc3)C(=O)N(CC3CC3)C(=O)N2C1=O | 2.7% (inactive)
COCCOC(=O)c1[nH]c2c(c1C)C(=O)CC(c1ccco1)C2 (stereo not given) | 67.1% (active)
CCCOc1ccc2ccccc2c1/C=N/n1c(C)nnc1-n1nc(C)cc1C | 61.6% (active)
COc1cc(CNc2ccc(C)c(C)c2)cc(OC)c1OC | 54.5% (active)
O=C(CCCN1C(=O)c2ccccc2C1=O)Nc1ccc(S(=O)(=O)N2CCOCC2)cc1 | 14.1% (inactive)
N#CC1=C2SCC(O)(c3ccccc3)N2C(=O)CC1c1ccccc1F (stereo not given) | 4.1% (inactive)
COc1ccc(C2CC(c3c(O)cc(C)oc3=O)=NCCS2)c(OC)c1 (stereo not given) | 51.9% (active)
COC(=O)c1ccc(Oc2cc(C)nc(SC)n2)cc1 | 48.5% (inactive)
Cn1c(C(=O)N2CCC(C(=O)N3CCOCC3)CC2)cc2sccc21 | 4.3% (inactive)
Cc1ccc2[nH]c3c(=O)n(CCCN4CCOCC4)cnc3c2c1 | -1.5% (inactive)
COc1ccc(-c2cc(C(=O)N3CCN(c4ccccn4)CC3)c3ccccc3n2)cc1 | 3.7% (inactive)
COc1cc(C(=O)Nc2nc3ccccc3s2)ccc1OCc1c(C)noc1C | -13% (inactive)
c1ccc(NCc2nnc3n2CCCCC3)cc1 | 1.8% (inactive)
CCOc1ccc(N(C(=O)Cn2nnc3ccccc32)C(C(=O)NC(C)(C)CC)c2cccn2C)cc1 (stereo not given) | 15% (inactive)
O=C(CN(c1ccccc1F)S(=O)(=O)c1ccccc1)NC1CCCCCC1 | -8.6% (inactive)
COc1ccc(NS(=O)(=O)c2cc(OC)ccc2NC(=O)c2cc(C)oc2C)cc1 | 54% (active)
CC(=O)Nc1ccc(S(=O)(=O)N2CCCc3ccccc32)cc1 | 23.1% (inactive)
CC1(C)Cc2nc3sc4c(=O)n(CC(=O)NCc5ccco5)cnc4c3cc2CO1 | 15.9% (inactive)
COc1ccccc1C1CC(=O)Nc2cc3c(cc21)OCCO3 (stereo not given) | 52.2% (active)
COc1ccccc1NS(=O)(=O)c1cccs1 | 8.9% (inactive)
COc1ccccc1N1CCN(c2ncnc3c2oc2ccccc23)CC1 | -2.5% (inactive)
COc1ccc(C(=O)CSc2nc(SC)ns2)cc1OC | 7.5% (inactive)
Cc1cc(NC(=O)C2CC(=O)OC2c2ccccc2)no1 (stereo not given) | 10.6% (inactive)
Cc1nn(Cc2n[nH]c(=S)n2Cc2ccccc2)c(C)c1Cl | -7% (inactive)

SMILES | cytotoxicity
CCOc1ccccc1C1CC(=O)Nc2cc3c(cc21)OCCO3 (stereo not given) | 68.1% (active)
Cc1ccc2[nH]c(C(=O)O)c(-c3ccccc3)c2c1 | -8.4% (inactive)
O=S(=O)(Nc1ccc(-c2nc3cccnc3s2)cc1)c1cccs1 | -6.8% (inactive)
COc1cccc(C2CC(=O)Nc3cc4c(cc32)OCCO4)c1OC(C)C (stereo not given) | 0.6% (inactive)
COc1ccc(NS(=O)(=O)c2cc(C)ccc2NC(=O)c2cc(C)oc2C)cc1 | 67.9% (active)
O=C(CSc1ncn(-c2ccccc2)n1)c1cccs1 | -3.1% (inactive)
CCC(=O)N1c2ccccc2NC2=C(C(=O)CCC2)C1c1cccnc1 (stereo not given) | -7% (inactive)
COc1cc(NS(=O)(=O)c2ccc(OC)c(C)c2C)c(OC)cc1Cl | 55.1% (active)
COc1ccccc1NC(=O)N(Cc1ccco1)Cc1cc2ccc(C)c(C)c2[nH]c1=O | 58.4% (active)
Cn1c(=O)[nH]c(=O)c2c1nc(CN1CCN(c3ccccc3F)CC1)n2CC(N)=O | -7.3% (inactive)
COc1ccc(C(CC(=O)O)NC(=O)COc2ccc(C)cc2)cc1OC (stereo not given) | 4.5% (inactive)
COc1ccccc1OCCCn1cc(C#N)c2ccccc21 | 76.4% (active)
CCOC(=O)c1c(C)oc2cc3c(C(=O)OCC)c(C)oc3cc12 | -0.1% (inactive)
O=C(Nc1ccc2nc(-c3cccs3)[nH]c2c1)c1cccs1 | 17% (inactive)
CNc1cc(C)nc(-n2nc(C)cc2C)n1 | 2.1% (inactive)
Cc1nn(-c2ccccc2)c(N2CCCC2)c1/C=N/n1cnc2scc(-c3ccccc3)c2c1=O | -0.7% (inactive)
N#CCSc1nnc(Cc2cccs2)n1C1CCCCC1 | 11.1% (inactive)
CN(C)S(=O)(=O)c1cccc(-c2nnc(-c3ccccc3)o2)c1 | -8% (inactive)
CCn1ncc(Br)c1C(=O)Nc1ccc(F)cc1F | 2.8% (inactive)
CCn1c(=O)n(CC)c2cc(S(=O)(=O)N3CCC(c4ccccc4)CC3)ccc21 | -6.5% (inactive)
CCOC(=O)c1c(C)[nH]c2cc(Br)c(OC)cc12 | -9% (inactive)
CCn1c(SCC(=O)Nc2ccccc2)nc2c1c(=O)n(C)c(=O)n2C | -1.6% (inactive)
Cc1cc(C(=O)CSc2nnc(-c3ccccc3F)o2)c(C)n1Cc1cccs1 | -6.5% (inactive)
Cc1cc(C)c(C)c(S(=O)(=O)NCC(=O)N2CCCC2)c1C | 6.8% (inactive)
O=C(CN(C1CCCCC1)S(=O)(=O)c1ccccc1)NCc1cccnc1 | 1.3% (inactive)

SMILES | cytotoxicity
CCSc1nnc(NC(=O)CSc2nccn2-c2cccc(C)c2C)s1 | -8.3% (inactive)
O=C(NC(Cc1ccc2c(c1)OCO2)C(=O)N1CCCC1C(=O)O)c1ccccc1 (stereo not given) | 3.5% (inactive)
Cc1nc2ccc(NC(=O)Cc3ccsc3)cc2s1 | -7.3% (inactive)
CC(C)C1N=C2c3ccccc3N=C(SCc3cc(=O)n4ccccc4n3)N2C1=O (stereo not given) | 2.9% (inactive)
Cc1c(C(=O)OCC2CCCO2)[nH]c2c1C(=O)CC(c1ccc(N(C)C)cc1)C2 (stereo not given) | -2.7% (inactive)
CCOc1cc(S(=O)(=O)N2CCN(c3ccc(F)cc3)CC2)c(OCC)cc1-n1cnnn1 | 2.6% (inactive)
CCOc1ccc(-c2cc(C(=O)O)c3ccccc3n2)cc1 | 23.3% (inactive)
Cc1ccc(NC2=C/C(=N\S(=O)(=O)c3cccs3)c3ccccc3C2=O)c(C)c1 | 61.6% (active)
Clc1cccc(-c2nnc(SC/C=C/c3ccccc3)n2Cc2ccco2)c1 | -0.5% (inactive)
N#CC1=C(N)Oc2c(ccc3cccnc23)C1c1cccnc1 (stereo not given) | 39.8% (inactive)
O=S(=O)(c1ccc(N2CCC(c3ccc(Cl)cc3)=N2)cc1)N(CCO)CCO | -11.6% (inactive)
COC(=O)Nc1ccc(S(=O)(=O)N2CCCc3ccccc32)cc1 | 53% (active)
Cn1nc(-c2ccccc2)c(-c2nc(-c3cccc(C(F)(F)F)c3)no2)c1Cl | 6.9% (inactive)
Cc1ccccc1NS(=O)(=O)c1ccc(NC(=O)c2ccco2)cc1 | 2.4% (inactive)
C=C(C)CSc1nc(C)c(Cc2ccccc2)c(=O)[nH]1 | -0.4% (inactive)
Cc1cc(C(=O)CSc2nnnn2C)c(C)n1-c1ccc2c(c1)OCCO2 | 13.4% (inactive)
CCN1C(=O)/C(=C/N2CCc3ccccc32)SC1=S | 5.1% (inactive)
COc1ccc(OCC(=O)Nc2nc3ccccc3[nH]2)cc1 | -8.8% (inactive)
COc1ccc(-n2nnnc2S(=O)(=O)Cc2ccc(C(=O)O)cc2)cc1 | 11.4% (inactive)
CCc1cc(C)c(O)c(CC)n1 | -4.2% (inactive)
CC[C@H]1CN2CCc3cc(OC)c(OC)cc3[C@@H]2C[C@@H]1C[C@H]1NCCc2cc(OC)c(OC)cc21 | 78.8% (active)
CCCOc1c(OC)cccc1C1CC(=O)Nc2cc3c(cc21)OCCO3 (stereo not given) | -3.5% (inactive)
COc1ccc(C2=NOC(C(=O)NCc3ccco3)C2)cc1 (stereo not given) | 6% (inactive)
Clc1ccc(C2=Nn3c(nnc3-c3n[nH]c4c3CCC4)SC2)cc1 | 6.1% (inactive)
O=S(=O)(Nc1cccc2ncccc12)c1cccs1 | 85% (active)
